Data on 12 molecules can be found in ChEMBL document CHEMBL1157539, “Thousands of chemical starting points for antimalarial lead identification” (Nature, 2010).

The experiment concerns HepG2. Put plainly: GSK_TCMDC: Percent inhibition of human HepG2 cell line. Test compounds present at 10uM. The format is functional.
`CCCCNCc1ccc(-c2nc(CN(Cc3ccc(Cl)c(Cl)c3)S(=O)(=O)c3ccc(NC(C)=O)cc3)cs2)cc1.O=C(O)C(F)(F)F`: the Inhibition worked out at 30%.

For the molecule `O=C(O)C(F)(F)F.c1cc(CN2CCCCC2)cc(-c2cccc(-c3nc4ccccc4[nH]3)c2)c1`, the Inhibition turned out to be 39%.

With `COc1ccc(CNC2CCN(C)CC2)cc1-c1ccc(S(=O)(=O)NCCc2ccccn2)s1.O=C(O)C(F)(F)F`, the Inhibition was determined as 6%.

`CS(=O)(=O)Cc1ccc(Nc2ncc(Cl)c(Nc3cccnc3C(N)=O)n2)cc1.Cl` returned an Inhibition of 54%.

In the case of `O=C(O)C(F)(F)F.OCCN1CCN(Cc2ccc(-c3cccc(-c4nc5cc(C(F)(F)F)ccc5[nH]4)c3)cc2)CC1`, the Inhibition stood at 29%.

With `CCCN1CCc2c(sc3nc(SCC(=O)Nc4ccc(C)cc4)n(-c4ccc(C)cc4)c(=O)c23)C1`, the Inhibition came to 0%.

Molecule `COc1ccc2nccc([C@@H](O)CN3CCC(NC(=O)/C=C/c4cccc(C)c4)CC3)c2c1` registered an Inhibition of 16%.

In turn, `Cc1cc(N2CCC(NS(=O)(=O)c3cccc4cccnc34)CC2)nc(Nc2cccc(C#N)c2)n1.O=C(O)C(F)(F)F` came in with an Inhibition of 12%.

Molecule `Cc1nnc2c(NC(=O)NC(C)C)cc3cc(-c4ccc(CN5CCCCC5)cc4)ccc3n12` yielded an Inhibition of 70%.

`Cc1cc(SC(C)(C)C)cc2c(Cl)c(C(N)=O)cnc12` gave an Inhibition of 83%.

Take `COc1ccc(CNC(=O)C2Cc3ccccc3CN2Cc2ccc3ccccc3c2)cc1` (configuration not stated): the Inhibition is reported as 15%.

With `CCn1cnc2c(N3CCCS3(=O)=O)cc(C(=O)N[C@@H](Cc3ccccc3)[C@H](O)CNC(C)(C)c3cccc(C(F)(F)F)c3)cc21`, the Inhibition turned out to be 9%.
